# This is a sample that favours compounds with a hit; in the whole collection about 2.4% have one here.
# D2 PAM-1 = D2 dopamine receptor (human) potentiation; P14416; HEK293 T-REx D2, calcium flux, EC20 dopamine potentiation; potentiation, % at 10 µM; 340,000 tested, 0.34% active; AID 485347;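 active means potentiation over 3 SD above the plate norm, cut at about 30% in these data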; further: 0% is about no effect
# Target sequence (P14416 whole entry, looked up): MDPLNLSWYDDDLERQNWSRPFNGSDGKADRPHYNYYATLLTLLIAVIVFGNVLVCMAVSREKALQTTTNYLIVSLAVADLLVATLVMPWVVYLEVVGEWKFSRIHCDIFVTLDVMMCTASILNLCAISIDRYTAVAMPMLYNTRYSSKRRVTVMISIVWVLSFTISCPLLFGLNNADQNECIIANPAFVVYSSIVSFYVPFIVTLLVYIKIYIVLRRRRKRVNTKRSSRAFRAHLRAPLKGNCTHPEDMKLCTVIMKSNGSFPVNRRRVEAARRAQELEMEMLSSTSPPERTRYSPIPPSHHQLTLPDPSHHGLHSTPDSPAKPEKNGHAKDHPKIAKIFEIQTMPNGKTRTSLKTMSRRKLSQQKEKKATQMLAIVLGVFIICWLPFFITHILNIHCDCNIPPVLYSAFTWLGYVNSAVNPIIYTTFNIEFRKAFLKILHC
#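 Primary screen. Calcium kinetics in induced HEK293 T-REx D2 cells: compound pre-addition 180 s, EC20 dopamine, 180 s more.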
# D2 antagonist = antagonizes the human D2 dopamine receptor; 340,000 tested, 2% active; P14416; inhibition, % at 10 µM; AID 485344; HEK293 TREx D2 cells, calcium flux, dopamine EC80; in the data active means inhibition above about 30%; inactive means below that, where a call was filed; further: 0% is about no effect
#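 Measurement of antagonist activity uses fluorescent calcium dye in inducible HEK293 T-REx D2 cells: 10 s baseline, compound addition with 180 s read, EC80 dopamine addition with a further 180 s read.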
# D2 ag-1 = activates the human D2 dopamine receptor. P14416. HEK293 T-REx D2 cells, calcium flux agonist mode. activation, % at 2 µM. 340,000 tested, 0.53% active. AID 485358;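 active means activation over 3 SD above normal in the single-dose calcium agonist read, cut at about 30% in these data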; further: 0% is about no effect
#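 Tetracycline-induced HEK293 Trex cells with D2 receptor force-coupled to calcium signaling, plated overnight at 30 C and loaded with no-wash calcium dye. Calcium flux read kinetically for 180 s after compound addition; responses flag agonists.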
# D2 ag-2 = activates the human D2 dopamine receptor. P14416. DiscoveRx PathHunter D2 beta-arrestin, luminescence, 90 min; 100% = 57 uM dopamine signal. activation, % (test concentration not listed). 360,000 tested, 0.084% active; in the data active means activation above about 40%; inconclusive means between about 15% and that limit
#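 Agonist mode: compounds alone added to overnight-plated D2 PathHunter cells for 90 min at 37 C, with 57 uM final dopamine (EC100) defining full response. Beta-arrestin recruitment detected by chemiluminescent reagent, read after 1 h at ambient temperature.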
# D2 PAM-2 = human D2 receptor positive allosteric modulation; 360,000 tested, 0.23% active; AID 624464; DiscoveRx D2 beta-arrestin cells, luminescence, 90 min; 100% = 57 uM dopamine signal; potentiation, % (concentration not given with the values); P14416; in the data active means potentiation above about 50%; inconclusive means mostly about 30% to 49%
#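 PathHunter D2 cells, attached overnight at 37 deg C, received compound in DMSO plus dopamine at EC20 (50 nM final) for 90 min at 37 deg C. Beta-arrestin recruitment was read as luminescence after 1 h with detection reagent at ambient temperature.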
# * hit, by the source's call; ? = inconclusive; nt = no result shown; ! = a repeat was not active.
SMILES,D2 PAM-1,D2 antagonist,D2 ag-1,D2 ag-2,D2 PAM-2
Cc1ccc(-c2nn(-c3cccc(F)c3)cc2CN(Cc2nccn2C)C(C)C)o1,-15.1,2.5,-0.8,-4.3,-18.0
O=C1C2CCCCN2C(=O)N1CCCCN1CCN(c2cccc(C(F)(F)F)c2)CC1 (stereo not given),nt,nt,nt,-1.3,-3.2
COc1ccc2nc(N3CCN(C(=O)C4CC4)CC3)sc2c1,15.8,nt,1.8,nt,nt
Nc1cc(C(F)(F)F)ccc1-n1cccc1,-9.3,39.2*,0.1,-0.1,0.7
COC(=O)c1sccc1S(=O)(=O)N(CC(=O)NCc1ccc(C)cc1)c1ccccc1,7.1,nt,0.1,nt,nt
COc1ccc(Cl)cc1NC(=O)Nc1cccc([N+](=O)[O-])c1C,-25.8,66.3*,0.5,-4.7,-57.1
CCCc1cc(C(N)=O)c(NC(=O)c2ccoc2C)s1,nt,30.9*,1.7,-5.1,-10.5
COc1ccc(OC)c(-c2csc(NC(=O)Cn3[nH]c(=O)c4ccccc4c3=O)n2)c1,0.2,31.9*,4.3,-5.5,-23.0
c1ccc(-c2ncc(CSc3nncn3-c3ccccc3)s2)cc1,nt,nt,nt,-3.8,-20.1
COc1ccc(-c2nnc(SCC(=O)NNC(=O)c3ccc(C)cc3)o2)cc1,-1.0,5.0,0.4,-0.4,6.1
CCOC(=O)c1sc(NC(=O)c2ccc(Cl)s2)cc1C,-12.6,0.7,0.0,-7.3,-6.7
CNc1nc(C)nc(N/N=C/c2ccccc2)n1,-1.9,42.4*,12.3,9.9,-5.2
O=C(C[n+]1ccccc1)N/N=C/c1cccc(Cl)c1Cl,8.5,-10.9,1.0,-6.5,-7.3
CC(=O)Nc1cc(-c2ccc(CO)cc2)cn2c(-c3ccc(F)c(Cl)c3)cnc12,nt,nt,nt,7.6,-8.8
CCC(Sc1nnc(C)n2c1cc1occc12)C(=O)Nc1ccccc1F (stereo not given),2.6,nt,1.1,nt,nt
CCOC(=O)C1(CCOc2ccccc2)CCN(Cc2ccc(O)c(OCC)c2)CC1,-14.5,39.0*,-0.1,8.2,-26.1
CC(C)CCn1c(-c2nonc2N)nc2ccccc21,32.8*,6.7,1.1,-0.3,-16.6
COc1cc(OC)c2cc(C(=O)N/N=C/c3cccc(OC)c3O)[nH]c2c1,9.8,-10.0,-0.8,-2.6,19.8
Cc1ccc(N2C(=O)CSC23C(=O)N(CC(=O)NCCc2ccccc2)c2ccccc23)cc1C (stereo not given),3.6,nt,0.6,nt,nt
CCn1c(=O)cc(OCC(=O)NCCCN2CCC(C)CC2)c2ccccc21,-16.3,nt,nt,-3.1,-26.7
COc1ccc(/C=C2\N=C(SC)NC2=O)cc1,31.5*,3.5,0.2,-4.4,-2.1
COc1ccccc1CNC(=O)CCNS(=O)(=O)c1ccc2c(c1)oc(=O)n2C,-18.6,67.0*,-2.7,-0.1,-5.8
CCc1ccc(C2(O)CC(C(F)(F)F)=NN2C(=O)Cc2ccc([N+](=O)[O-])cc2)cc1 (stereo not given),-4.8,32.8*,-0.2,-3.4,-12.5
COc1ccc(-c2cc(C(=O)NCc3ccc(F)cc3)c3c(-c4ccc(F)cc4)[nH]nc3n2)cc1OC,7.4,nt,0.3,nt,nt
CC1CCCN(CCOc2ccc3ccccc3c2Br)C1 (stereo not given),-27.4,71.5*,0.1,-3.5,-12.4
SMILES,D2 PAM-1,D2 antagonist,D2 ag-1,D2 ag-2,D2 PAM-2
COc1ccc(OC)c(NC(=O)c2oc(=O)c3ccccc3c2-c2ccccc2)c1,-2.7,nt,0.5,nt,nt
COc1ccc(NC(=O)CN(c2ccc(C)cc2)S(=O)(=O)c2cccc3nonc23)cc1OC,19.0,nt,-0.1,nt,nt
N#Cc1c(-c2ccc(F)cc2)cc(-c2cccnc2)nc1N,nt,nt,nt,0.1,2.0
O=C(c1ccccc1F)N1CCCc2ccccc21,39.1*,-9.8,0.5,-1.2,0.1
Cc1cccc(C)c1NCc1n[nH]c(=S)n1-c1ccccc1,7.7,51.3*,-2.0,3.8,-2.9
O=C(CN1CCC(O)(c2cccc(F)c2)CC1)NCCc1c[nH]c2ccccc12,-17.9,44.8*,-0.6,-4.5,-24.2
O=C(CC1S/C(=N/N=C/c2cccs2)NC1=O)Nc1ccc(Cl)cc1 (stereo not given),11.0,43.8*,1.4,-3.4,3.8
CCCNC(=O)C1(C)CCCN(C(=O)C2(c3ccc(Cl)cc3)CCCC2)C1 (stereo not given),nt,nt,nt,-4.0,-3.6
COc1ccc(OC)c(NC(=O)c2cc(S(=O)(=O)NCCc3ccc(Cl)cc3)ccc2F)c1,2.2,nt,0.0,nt,nt

# Screening results (PubChem BioAssay)
